Data on 9 molecules can be found in PubChem BioAssay AID720664 (National Center for Advancing Translational Sciences (NCATS), 2013).

The experiment deals with Galactokinase (Homo sapiens) (UniProt P51570). The experiment is described as follows: qHTS for Inhibitors of Human Galactokinase (GALK): SAR round 3. The source says:
Inherited deficiency of galactose-1-phosphate uridyltransferase (GALT) can result in a potentially lethal disorder called Classic Galactosemia (OMIM 230400). Several lines of evidence indicate that an elevated level of galactose-1-phosphate (gal-1-p), the product of galactokinase (GALK), is a major, if not sole, pathogenic mechanism in patients with classic galactosemia. Therefore, finding inhibitors of GALK is a potential novel therapy for this inherent metabolic disease and is the long term goal of this project. Active compounds observed in the qHTS GALK assay (AID: 1868) were cherry picked and re-screened for validation. GALK (provided by Kent Lai) was assayed using ATP and D-(+)-Galactose (Sigma-Aldrich cat# G0750) as substrates. Promega ADP-Glo technology was used to detect the ADP product formed after the kinase reaction. Kinase reactions with and without GALK were used as negative and positive controls together with Protein Tyrosine Phosphatase CD45 inhibitor (EMD Bioscience cat# 540215) which is shown to inhibit GALK activity. Decrease in activity corresponds to inhibition of the enzyme, the desired outcome for this assay. NIH Molecular Libraries Probe Production Network [MLPCN] NIH Chemical Genomics Center [NCGC] Grant: MH085689-01 PI Name: Kent Lai, University of Utah
Three uL/well of ATP-buffer solution (35 uM ATP, 20mM HEPES pH8.0, 5 mM MgCl2, 60 mM NaCl, 1 mM DTT, 0.01% BSA final concentration) was dispensed into 1536-well, assay plates (Greiner, solid white medium-binding plates) with Aurora Discovery BioRAPTR Flying Reagent Dispenser (FRD; Beckton-Dickenson). Compound and control solution (23 nL) was transferred to the assay plate using the Kalypsys 1536-pin tool apparatus. One uL/well GALK-galactose solution (5 nM GALK, 100 uM galactose, 20 mM HEPES pH8.0, 5 mM MgCl2, 60 mM NaCl, 1 mM DTT, 0.01% BSA final concentration) was then added using the FRD yielding a total kinase reaction volume of 4 uL/ well. After 1 hour of room temperature incubation, 4 uL Kinase-Glo Plus reagent was added for a final assay volume of 8 uL/well. Luminescence was detected with the ViewLux plate reader (Perkin Elmer, Waltham, MA) after 2 min incubation using a 1 sec exposure time and 2x binning.

Inconclusive results are not listed. A call without a number means that no potency is given here. The source made the active and inactive calls. Calls come from the whole dose curve; as a rule, active = well fitted inhibition curve with a large enough effect; inconclusive = small, poorly fitted or top-dose-only effect; inactive = flat fitted curve, though single readings scatter.

Galactokinase (Homo sapiens), sequence (P51570 whole entry, looked up): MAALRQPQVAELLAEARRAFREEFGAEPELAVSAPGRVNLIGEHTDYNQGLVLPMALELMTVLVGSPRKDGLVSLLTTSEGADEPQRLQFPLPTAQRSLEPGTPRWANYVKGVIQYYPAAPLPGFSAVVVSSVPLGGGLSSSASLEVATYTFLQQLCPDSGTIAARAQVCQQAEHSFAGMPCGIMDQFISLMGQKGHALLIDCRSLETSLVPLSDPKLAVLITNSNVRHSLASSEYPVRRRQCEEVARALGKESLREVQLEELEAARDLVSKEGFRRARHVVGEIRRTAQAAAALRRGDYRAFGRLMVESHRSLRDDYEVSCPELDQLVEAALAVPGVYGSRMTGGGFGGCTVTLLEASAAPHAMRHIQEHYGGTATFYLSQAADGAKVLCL

For the molecule `CCCc1ccc(NC(=O)c2ccc3c(c2)NC(=O)CS3)cc1`, the Potency result was “inactive”.
Under `CC(=O)Nc1ncc(S(=O)(=O)N2CCOCC2)s1` stands “inactive”; under `O=C1CCCC2=C1C(c1[nH]ncc1Cl)N=C(Nc1nc3ccc(F)cc3o1)N2` (centres undefined), “inactive”; under `CC1=C(C(=O)Nc2nccs2)C(c2ccccc2Br)N=C(Nc2nc3ccccc3o2)N1` (centres undefined), “inactive”.
Under `Cc1ccc2nc(NC3=NC(c4[nH]ncc4Cl)C4=C(CCCC4=O)N3)oc2c1` (centres undefined) stands “inactive”; under `Cn1cc(Br)c(C2N=C(Nc3nc4ccccc4o3)NC3=C2C(=O)CCC3)n1` (centres undefined), 9.68 µM (active); under `Cc1cccc2nc(NC3=NC(c4[nH]ncc4Cl)C4=C(CCCC4=O)N3)oc12` (centres undefined), “inactive”.
Then `Cn1cc(Cl)c(C2N=C(Nc3nc4ccccc4o3)NC3=C2C(=O)CCC3)n1` (centres undefined), with 12.2 µM (active).
On to `CC1=C(C(=O)Nc2nncs2)C(c2nn(C)cc2Cl)N=C(Nc2nc3ccccc3o2)N1` (centres undefined), for which the Potency was 17.2 µM (active).
